Source: PubChem (National Center for Advancing Translational Sciences (NCATS))
HT1080 IDH1KD tx: HT-1080 IDH1 knockdown cell toxicity (counter line) | HT-1080 IDH1 knockdown viability, ATP luminescence, 48 h | Potency, µM (highest dose often 46.1 µM), without a hit: top-dose activity, negative = toxicity, most hits filed as cytotoxic | 360,000 compounds, 2% hits;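 further: 0% = DMSO wells and -100% = cell-free medium wells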
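Assay cells: HT-1080 with IDH1 knockdown, 750 per well, RPMI/5% FBS. Exposure: 48 h at 37 °C following 2 h pre-incubation. Read: CellTiter-Glo luminescence; fitted concentration-response, curve class assigned.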
KB-3-1 cytotox: KB-3-1 parental cell cytotoxicity; Potency, µM (series often up to 46.1 µM), hits mostly cytotoxic; AID 1347075; KB-3-1 viability, CellTiter-Glo ATP luminescence, 72 h; 400,000 compounds, 1.4% hits; further: on the % scale 0 is the no-effect control and ±100 the full control effect; nearly all actives have a fitted effect of over 60% in size
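Cytotoxicity in the drug-sensitive parental line KB-3-1 was scored as loss of CellTiter-Glo luminescence following 72 h incubation with compound. Values come from curve fitting of normalized concentration-response data.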
KB-V1 MDR tox: kills drug-selected multidrug resistant KB-V1 cells. 400,000 compounds, 3.4% hits. Potency, µM (doses to about 46.1 µM), usual class: cytotoxic. KB-V1 MDR cells viability, CellTiter-Glo, 72 h; further: on the % scale 0 is the no-effect control and ±100 the full control effect; nearly all actives have a fitted effect of over 60% in size
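Luminescent ATP read-out (CellTiter-Glo, 10 min) measures survival of drug-selected KB-V1 MDR cells after 72 h, 37 degrees C compound exposure. Medium: phenol-red-free DMEM, 10% FBS. Values from fitted concentration-response curves.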
HT1080NT lethal: kills 2HG-producing HT-1080-NT fibrosarcoma cells. 360,000 compounds, 1.6% hits. HT-1080-NT fibrosarcoma viability, CellTiter-Glo ATP luminescence, 48 h. AID 686970. Potency, µM (top dose mostly 46.1 µM), inactives show top-dose activity, negative = less viability, most hits filed as cytotoxic;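 further: NT is the 2HG producing partner of a matched IDH1 knockdown line; 0% = DMSO-treated cells and -100% = media-only wells without cells; nearly all actives have a fitted effect of over 55% in size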
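HT-1080-NT fibrosarcoma cells (2HG-overproducing), 750 cells/well in RPMI with 5% FBS, dosed after 2 h and incubated 48 h at 37C. CellTiter-Glo luminescence normalized to DMSO and no-cell wells; concentration-response curves fitted and classed.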
MCF10A rerep: DNA re-replication induction in MCF 10a cells | 350,000 compounds, 2.9% hits | Potency, µM (highest dose often 46.1 µM), inactives show at the top dose activity, positive = re-replication, hits mostly activators | MCF 10A DNA re-replication, Hoechst nuclear intensity, 48 h; further: % of control where 0% means no effect; nearly all actives have a fitted effect of over 50% in size
SW480 rerep: inducers of DNA re-replication in SW480 colon cancer cells; SW480 DNA re-replication, Hoechst DNA content imaging, 48 h; Potency, µM (doses to about 46.1 µM), inactives show at the highest dose re-replication activation, actives largely listed as activators; 340,000 compounds, 1.8% hits; further: % of control where 0% means no effect; nearly all actives have a fitted effect of over 55% in size
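SW480 cells exposed to compounds for 48 hr at 37 C, 5% CO2, then Hoechst-stained 40 min. Nuclear DNA content imaged by fluorescence scanning (405 nm excitation, 500-530 nm emission); re-replication scored as increased high-intensity nuclei.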
* marks the source's active call; other numbers are inactive results; i = inactive; ? = inconclusive; . = no result shown; ! = not confirmed by another sample; [ ] = dose if it differs, or a comment. Shown are actives, neighbours in structure and some others; about 7.9% of the full set was active somewhere. The call rests on the fitted dose curve; in most records, active means well fitted curve in the direction sought with a large enough effect; inconclusive means small, poorly fitted or top-dose-only effect, or another doubt; inactive means no such curve, though single readings can be large; an effect the other way counts as inactive or inconclusive. Potency means the concentration at half of the fitted maximal effect.

SMILES	HT1080 IDH1KD tx	KB-3-1 cytotox	KB-V1 MDR tox	HT1080NT lethal	MCF10A rerep	SW480 rerep
COc1cccc(NC(=O)c2ccc(OC(F)(F)F)cc2)c1	-0.1%	?	?	4.2%	8.7%	-35.3%[9.22 µM]
COc1cc(C(=O)OCC(=O)c2cc(C)n(C)c2C)cc(OC)c1OC	?	?	5.17µM*	?	?	?
O=C(Cn1cc(C(=O)C2CC2)c2ccccc21)Nc1ccc(Br)cc1	.	i	i	.	.	.
CN(CCOc1ccc(Cl)cc1)C(=O)c1cc(-c2ccco2)nc2ccccc12	-14.2%	i	16.4µM*	-4.9%	?	-27.8%
CC(=O)Nc1cccc(Nc2nc3ccccc3n3c(C)nnc23)c1	.	i	i	.	.	.
CCc1ccc(/C=N/NC(=O)c2cc(C3CC3)nc3ccc(Br)cc23)s1	5.8µM*	4.61µM*	4.11µM*	6.51µM*	1.58µM*	18.4µM*
Cc1ccccc1CCNCc1c(C(=O)O)c(C)n(Cc2c(F)cccc2Cl)c1C	.	i	i	.	.	.
CCOc1cc(NC(=O)c2ccco2)c(OCC)cc1NC(=O)COc1ccccc1C	2.1%	14.6µM*	?	6.4%	2.06µM*	10.2%
N/C(=N\OC(=O)/C=C/c1ccccc1)c1ccccn1	13.5%	i	i	12.4%	-7.5%	-8.2%
CC1(N2CCCCC2)C(=O)c2ccccc2C1=O	-9.9%	i	i	-16.3%	?	-13.3%
NC(=NCCCCCCN=C(N)/N=C(\N)Nc1ccc(Cl)cc1)/N=C(\N)Nc1ccc(Cl)cc1	18.4µM*!	?	?	14.6µM*!	?	1.3µM*!
CC1(S(=O)(=O)O)CC(=O)c2ccccc2C1=O (stereo unspecified)	20.6µM*	?	i	18.4µM*	?	14.6µM*
CCOc1ccc(C(=O)C(CCC(CN(C)C)C(=O)c2ccc(OCC)cc2)CN(C)C)cc1 (stereo unspecified)	5.8µM*	?	i	5.17µM*	?	3.66µM*
COc1ccc(CN(CCc2ccccc2)Cc2ccccc2)cc1OC	-17.3%	i	i	-13.3%	?	-19.2%
CCOC(=O)C1=C(CSc2nc3ccccc3s2)NC(=O)NC1c1ccc(OC)cc1 (stereo unspecified)	?	?	16.4µM*	?	5.4%	-2.4%
Cc1ccc2nc3c(cc(C(=O)NC4CCCC4)c(=N)n3C3CCCCC3)c(=O)n2c1	4.4%	?	?	11.9%	?	?
COc1cc2c(NC3CCN(C)CC3)nc(N3CCCN(C)CC3)nc2cc1OCCCCN(C)C	.	16.4µM*	i	.	.	.
CN1CCOc2cc(S(=O)(=O)N3CCN(c4nc(-c5cccs5)nc5ccccc45)CC3)ccc21	3.3%	.	.	14.8%	.	.
FC(F)(F)c1cc(CCN2CCNC[C@H]2Cc2cccc3ccccc23)cc(C(F)(F)F)c1	?	i	i	-26.5%	16.4µM*	?
CCOc1ccccc1NC(=O)CSc1nc2cc(OC)c(OC)cc2c2nc(-c3ccccc3)nn12	.	i	i	.	.	.
Cc1cc2cc3c(=O)[nH]c(=O)nc-3n(CC(O)C(O)C(O)CO)c2cc1C (stereo unspecified)	-28.5%	i	i	-4.8%	?	20.6µM*
N[C@@H](Cc1ccc(O)cc1)C(=O)NO	17.4%	.	.	7.2%	.	.
CC(=O)Nc1ccc(S(=O)(=O)Nc2nc3ccccc3nc2Nc2cccc(O)c2)cc1	-12.0%	i	i	-16.7%	10.8%	-3.4%
O=C(CCN1CCc2ccccc2C1)c1ccc2c(c1)OCCO2	-8.0%	?	?	-6.8%	?	16.4µM*
Cn1c(=O)c2[nH]c(Br)nc2n(C)c1=O	.	.	.	.	-3.0%	0.4%
SMILES	HT1080 IDH1KD tx	KB-3-1 cytotox	KB-V1 MDR tox	HT1080NT lethal	MCF10A rerep	SW480 rerep
Cc1ccc(NC(=O)[C@@H](C)NC(=O)[C@@H]2Cc3ccccc3CN2)cc1	?	i	i	8.8%	-3.4%	1.0%
CCOCCCn1c(C)nc2c(c1=O)c1nc3ccccc3nc1n2CCC1=CCCCC1	?	?	18.4µM*	?	?	?
COc1cccc(NC(=O)c2cc(-c3ccccn3)nc3ccccc23)c1	-2.4%	?	1.84µM*	2.3%	11.8%	0.1%
COc1ccc(Cl)cc1-c1cc(C(=O)NCc2cccc(C(F)(F)F)c2)[nH]n1	?	i	i	?	.	.
O=C(C1CCN(Cc2ccc(F)cc2)CC1)N(CCO)Cc1ccccc1	13.7%	i	i	9.2%	15.2%	-30.8%
CCCOc1ccc(C(=O)Nc2ccc(S(=O)(=O)N3C[C@@H]4C[C@@H](C3)c3cccc(=O)n3C4)cc2)cc1	?	?	i	8.2µM*	-55.3%	23.7%
CCOc1ccc2nc(/N=C/c3c(C)[nH]n(-c4ccc(C)cc4)c3=O)sc2c1	?	11.6µM*	10.3µM*	?	-13.1%	-74.1%
COc1ccc(C(=O)O/N=C(\N)Cc2ccc(Cl)c(Cl)c2)cc1OC	?	?	?	14.6µM*	?	.
N#Cc1ccc(C23OCCN2CCn2c3c3ccccc3[n+]2[O-])cc1 (stereo unspecified)	-4.3%	i	i	3.4%	?	?
COc1cc(Cn2c3ccc(NC(=O)CCc4ccccc4)cc3c(=O)n2C)ccc1F	?	9.2µM*	5.8µM*	?	.	.
CN(C(=O)COC(=O)CNC(=O)C1CCCCC1)c1ccccc1	4.1%	i	?	1.9%[9.24 µM]	-3.1%	20.6µM*
CC(=O)Nc1cccc(Nc2cc(C)nn2C)c1	19.3%	i	i	25.0%	.	.
CC(C)n1nnc(-c2ccc(OCc3ccccc3F)cc2)n1	-5.4%	i	i	-7.7%	-2.5%	14.6µM*
Cc1ccc(-n2nc(C(=O)N(C)c3ccc(C)c(C)c3)c3c4ccccc4n(C)c3c2=O)cc1	.	i	i	.	.	.
COc1ccc(-c2csc(N(CCCN(C)C)C(=O)c3cc(OC)c(OC)c(OC)c3)n2)cc1	-8.6%	i	i	-1.2%	1.3%	7.4%
COc1cccc(NC(=O)Nc2ccccc2SC)c1	-0.5%	i	i	1.4%	5.7%	2.1%
CCCOc1ccc(/C=N/Nc2cc(N3CCOCC3)ncn2)c(O)c1	3.66µM*	11.6µM*	i	?	15.0%	?
